For orientation: inhibition means the change of the read-out against control, counted positive when it falls.

Out of some 1,900 compounds screened, about 550 (29%) were called active. No stated cut-off is given here; in the data, active means inhibition above about 40%; inactive means the rest. These entries were drawn from the full list.

In this experiment the target is 26S proteasome non-ATPase regulatory subunit 14 (Homo sapiens) (UniProt O00487). The experiment can be described thus: inhibition of 26S proteasome subunit Rpn11 – biochemical, fluorescence polarization, single concentration, confirmation (AID 602318). Particulars: purified human 26S proteasome, Ub4-pepOG fluorescence polarization; at 20 µM; hits give high values; proteasome pretreated with epoxomicin.
26S proteasome non-ATPase regulatory subunit 14 (Homo sapiens), sequence (O00487 whole entry, looked up): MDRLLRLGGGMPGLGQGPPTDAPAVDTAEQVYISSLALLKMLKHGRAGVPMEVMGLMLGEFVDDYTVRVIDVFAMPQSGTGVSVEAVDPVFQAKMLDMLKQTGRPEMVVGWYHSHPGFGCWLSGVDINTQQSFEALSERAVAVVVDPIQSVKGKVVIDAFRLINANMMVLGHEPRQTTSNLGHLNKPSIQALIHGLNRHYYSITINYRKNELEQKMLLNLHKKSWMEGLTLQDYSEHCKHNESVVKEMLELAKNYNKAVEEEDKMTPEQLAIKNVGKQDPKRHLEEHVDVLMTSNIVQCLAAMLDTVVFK
As for `COc1ccc(NC(=O)Cn2c(-c3ccc(OC)cc3)cn(-c3ccc(C)cc3)c2=O)cc1`, the inhibition is 42.8% (active).
As for `C=CCn1c(SCC(=O)NCc2ccccc2)nnc1-c1cc(Br)ccc1O`, the inhibition was -6.6% (inactive).
Under `CC(=O)Nc1ccccc1Sc1ccc2c3c(cccc13)C(=O)N(c1ccc(C)cc1)C2=O` stands 1.98% (inactive).
In the case of `CCc1ccc(-c2cc(C(=O)NCc3ccco3)c3ccccc3n2)s1` it was 40.9% (active); in that of `COc1cccc(NC(=O)C(C)Oc2ccccc2)c1` (stereo not given), -12.2% (inactive); in that of `COc1ccc(CNC(=O)c2nnn(CC(=O)Nc3cc(C)cc(C)c3)c2N)cc1`, 52.8% (active).
For the compound `Cc1ccc(-c2nnc(-c3ccc(NC(=O)c4cccs4)cc3)o2)cc1`, the inhibition was -12.4% (inactive).
Under `CN(C)c1ccc(-n2cccc2/C=C2/SC(=Nc3ccc(F)cc3)NC2=O)cc1` stands -10.9% (inactive).
With `CCOc1ccc(-n2c(O)c(/C=N/Nc3nnc(C)c(=O)[nH]3)c3ccccc3c2=O)cc1`, the inhibition was 38.6% (inactive).
`CCC(C)Cn1c(O)cc2nn(-c3nc4ccccc4s3)c(=O)c-2c1C` (stereo not given): the inhibition was 15.4% (inactive).
Take `Cc1c(NC(=O)CSc2cccc3cccnc23)c(=O)n(-c2ccccc2)n1C`: the inhibition was 21.1% (inactive).
In the case of `CCN1CCN(c2cc3nc(C)n(Cc4ccccc4)c(=O)c3cc2NC(=O)c2ccccc2F)CC1` it was 17.4% (inactive); in that of `CCCOc1ccc(Cn2c(O)cc(=O)[nH]c2=O)cc1`, 20.3% (inactive); in that of `COc1cc(/C=C2/SC(=S)N(Cc3ccccc3)C2=O)cc(OC)c1O`, 49.8% (active).
Under `O=C(CSc1cccc2cccnc12)N/N=C/c1cccnc1` stands 32.7% (inactive); under `Cc1ccc(NC(=O)CN2CCc3ccccc3C2)cc1`, -8.38% (inactive); under `Cc1ccc(Nc2nc(Cl)c(C=O)s2)cc1`, 55% (active).
`Cc1oc2c(C)c3oc(=O)c(CC(=O)N[C@@H](CC(C)C)C(=O)N[C@@H](Cc4ccccc4)C(=O)O)c(C)c3cc2c1C`: the inhibition is 26.8% (inactive).
In the case of `NC(N)=N/N=C/c1ccc(OCc2ccc(Cl)cc2Cl)cc1` it was 37% (inactive); in that of `CCCCCCCCCCOC(=O)Cn1c(COc2cccc(OC)c2)[n+](C)c2ccccc21`, 7.65% (inactive); in that of `COC(=O)c1ccc(OCC(=O)NC(C)(C)C)cc1`, -8.84% (inactive).
Under `CC(=O)/C(=N\Nc1ccc(Cl)cc1Cl)Sc1cccc2cccnc12` stands 62.9% (active).
For the compound `CCOc1ccc(-n2c(O)c(/C=N/c3ccnn3Cc3ccncc3)c3ccccc3c2=O)cc1`, the inhibition is 98.3% (active).
On to `Cc1cc(OCC(=O)Nc2nccs2)c2c(C)c(C)c(=O)oc2c1`, for which the inhibition was 38.8% (inactive).
Take `Cc1sc2nc(COC(=O)C(NC(=O)c3ccc(Cl)cc3Cl)C(C)C)[nH]c(=O)c2c1C` (stereo not given): the inhibition was 34.7% (inactive).
Turning to `Cc1nc2ccc(C(=O)N3CCSCC3)cc2s1`, the inhibition is -7.54% (inactive).
Under `Cc1ccc(NC(=O)c2c(NC(=O)CCC(=O)O)sc3c2CCCCC3)cc1` stands -3.94% (inactive); under `Nc1nonc1-n1nnc(C(=O)N/N=C/c2cc(Br)ccc2O)c1CSC1=NCCS1`, 24.8% (inactive); under `COc1ccc(Cl)cc1NC(=O)CCS(=O)(=O)c1ccc(Br)cc1`, 124% (active).
Under `O=C1NC(=O)C2C1C(c1ccc([N+](=O)[O-])cc1)=NN2Cc1ccccc1` (stereo not given) stands 29.9% (inactive).
Under `Cc1ccc(Nc2ccccc2N)cc1` stands 32.8% (inactive).
As to `CS(=O)(=O)c1ccc2c(c1)SC1=NC(=O)/C(=C/c3ccco3)C(=N)N12`, the inhibition was 46.2% (active).
For the compound `O=C(COc1cccc(F)c1)Oc1ccc(C(=O)c2ccccc2)cc1`, the inhibition was -1.38% (inactive).
Under `CC(C)Cn1c(CCC(=O)O)ccc1-c1cccs1` stands -26.6% (inactive).
Under `Cc1ccc2cc(C#N)c(NCCNC(=S)NCCCN3CCOCC3)nc2c1` stands 1.22% (inactive).
In the case of `O=C(O)c1ccc(NN=CC2=C(N3CCOCC3)/C(=C/c3ccccc3)CC2)cc1` it was 48.1% (active).
`O=C(CCS(=O)(=O)c1cccc2nonc12)NCCc1ccccc1Cl`: the inhibition was -2.85% (inactive).
In the case of `CCOc1cc(/C=C2\SC(N3CCCC(C)C3)=NC2=O)ccc1O` (stereo not given) it was 11.7% (inactive); in that of `Cc1ccc(N=Cc2c(O)cc(C)oc2=O)c(C)c1`, 22.8% (inactive).
Under `O=C(CSc1nc2ccccc2c(=O)[nH]1)Nc1nc(-c2ccc(Br)cc2)cs1` stands 129% (active).
As to `CCC/C=C(\CCC)C(NC(=O)Cc1ccccc1)c1ccc(C(=O)OC)cc1` (stereo not given), the inhibition was -5.68% (inactive).
Turning to `CCOc1cc(/C=C2\SC(N3CCCCC3)=NC2=O)ccc1O`, the inhibition was 18.3% (inactive).
In the case of `CCNCc1cc2cc(C)ccc2[nH]c1=O`, the inhibition is 18.7% (inactive).
Regarding `CCCS(=O)(=O)N1CCCC(C(=O)NCc2ccco2)C1` (stereo not given), the inhibition was -10.1% (inactive).
In the case of `CCCCCCSc1ccc([C@@H]2[C@H]3C(=O)N(CC)C(=O)[C@H]3[C@]3(C(=O)OC)CCCCN23)cc1` it was 33.6% (inactive); in that of `CCN(CC)C(=O)CSc1nc2ccccc2n1CC(=O)N1CCN(c2ccccc2OC)CC1`, -7.43% (inactive).
Under `Cc1c(N=Nc2ccc(N(C)C)cc2)c(=O)n(-c2ccccc2)n1C` stands 47.2% (active).
Under `CCc1ccc(NC(=O)CS(=O)CC(=O)NCCCc2ccccc2)cc1` (stereo not given) stands 20.8% (inactive); under `Cc1nc2ccccc2n1C(=O)N1CCOCC1`, -9.96% (inactive).
Consider `CCOc1ccc(NC(=O)c2ccc(NC(=O)COC(=O)c3ccc(NC(=O)CC#N)cc3)cc2)cc1`, for which the inhibition was 103% (active).
Take `Cc1nc2ccccc2nc(=O)c1NNc1ccc([N+](=O)[O-])cc1`: the inhibition was 24% (inactive).
On to `CC(C)Oc1ccc(/C=C(\NC(=O)/C=C/c2ccco2)C(=O)NCCc2nc3ccccc3[nH]2)cc1`, for which the inhibition was 44.1% (active).
Take `COc1ccc(-n2c(SCC(=O)Nc3sc4c(c3C#N)CCCC4)nnc2-c2ccc(O)cc2)cc1`: the inhibition was 13.9% (inactive).
Regarding `CC(C)(C)NC(=O)CSC(=Nc1ccccc1F)NC#N`, the inhibition is 16.3% (inactive).
Turning to `CN(C)CCOC1c2ccccc2-c2ccccc21`, the inhibition is -6.33% (inactive).
As to `CCOC(=O)N1CCC(NC(=O)C(NS(=O)(=O)c2ccc3c(c2)CCN3C(=O)CC)C(C)C)CC1` (stereo not given), the inhibition is 4.92% (inactive).
Under `COc1cccc(-c2nn(-c3ccccc3)cc2/C=C(\C#N)C(=O)NCCCn2ccnc2)c1` stands 53.8% (active).
With `Oc1ccc(/C=N/Nc2nc(-c3ccccc3F)nc3ccccc23)c(O)c1`, the inhibition was 18.3% (inactive).
`COc1cccc(/C=C(/CC(=O)Nc2ccc(N3CCOCC3)cc2)c2nc3ccccc3s2)c1`: the inhibition was 57.2% (active).
As for `C=CCn1c(=S)[nH]c2scc(-c3ccco3)c2c1=O`, the inhibition is 0.26% (inactive).
Under `C=CC[n+]1c(-c2ccc(C)cc2)csc1NNC(=O)Nc1ccccc1` stands 9.49% (inactive); under `Cc1cc(/C=C2/SC(=O)N(CC(=O)N3CCCC3)C2=O)ccc1N1CCOCC1`, 33.9% (inactive); under `CC(=O)c1sc(N/N=C/c2ccc(C(C)C)cc2)nc1C`, -9.02% (inactive).
In the case of `COc1ccc(CC(=O)Nc2ccc(-c3nnc(-c4ccc(C)cc4)o3)cc2)cc1` it was -7.43% (inactive); in that of `N#Cc1c(-c2cccs2)nc(SCC(=O)c2ccc(Br)cc2)[nH]c1=O`, 46% (active); in that of `CC1CCN(c2ccc3c(c2)S(=O)(=O)c2cc(C(=O)O)ccc2C3=O)CC1`, 30.4% (inactive).
Take `O=C(OCc1cc2ccccc2[nH]c1=O)c1cccnc1`: the inhibition is -8.83% (inactive).
Under `COc1ccc2[nH]c(=O)c(-c3noc(-c4ccc(F)cc4)n3)cc2c1` stands 3.41% (inactive); under `C/C(=N/Nc1nc(-c2ccccc2)c(CC(=O)O)s1)c1ccccc1`, 34% (inactive); under `Cc1cccc(OCc2nnc(SCc3nc4cc(C(F)(F)F)ccc4c(=O)[nH]3)o2)c1`, 57.8% (active).
In the case of `CC(C)CC1C(=O)N(Cc2cn(Cc3ccco3)nn2)CCS(=O)(=O)N1Cc1ccc(-c2ccc(Cl)c(Cl)c2)cc1` (stereo not given) it was 17.1% (inactive); in that of `Cc1cc(/C=N/Nc2ccc([N+](=O)[O-])cn2)c(C)n1-c1cccc(C(=O)O)c1`, 19.1% (inactive); in that of `COC1=C/C(=C/c2c(N)n3nc(CC(=O)N4CCOCC4)sc3nc2=O)C=CC1=O`, 31.8% (inactive).
In the case of `Oc1c(CN2CCCC2)cc(COCc2ccccc2)c2cccnc12` it was 14.7% (inactive).
Regarding `CSC1=N/C(=C\C=C\c2cccs2)C(=O)S1`, the inhibition was 29.7% (inactive).
Under `CN=c1scc(-c2cc(OC)ccc2OC)n1/N=C/c1c(C)[nH]c2ccccc12` stands 44.5% (active).
Turning to `N#Cc1ccc(C(=O)Nc2cccc3cccnc23)c(F)c1`, the inhibition is -21.1% (inactive).
Under `C=CC1=C(C(=O)O)N2C(=O)[C@@H](NC(=O)/C(=N/OCC(=O)O)c3csc(N)n3)[C@H]2SC1` stands 66.5% (active); under `CCN1CCCC1CNC(=O)c1cc2c(=O)n(C)c3ccccc3c2n1C` (stereo not given), 2.2% (inactive).
For the compound `O=C(Nc1ccc(-c2nnc(-c3ccccc3)o2)cc1)c1ccc(Br)o1`, the inhibition was 11.5% (inactive).

(Values after PubChem BioAssay AID602318 (Sanford-Burnham Center for Chemical Genomics, 2012).)
